Assay results from PubChem BioAssay (Tox21).
Results filed as inconclusive are left out. Active and inactive are the calls of the source. Unless noted, calls come from the whole dose curve; as a rule, active = well fitted curve in the direction sought with a large enough effect in the repeat runs; inconclusive = weak or mixed curves; inactive = no such curve, though single readings can be large; an effect the other way counts as inactive or inconclusive.

Assays:
[1] = qHTS assay to identify aromatase inhibitors - cell viability counter screen (AID 743084);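 note: cells stimulated with testosterone during compound exposure; nearly all actives have a fitted effect of over 55% in size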
[2] = qHTS assay to identify small molecule that activate the aryl hydrocarbon receptor (AhR) signaling pathway - cell viability counter screen (AID 743086);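 note: HepG2 liver cells carrying the AhR DRE luciferase reporter; series mostly up to about 70 µM; nearly all actives have a fitted effect of over 45% in size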
How it was run: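 HepG2-AhR-luc (HG2L7.5c1) cells, 4000/well, treated 24 h at 37 C with compound; viability measured as CellTiter-Fluor fluorescence after 30 min in the same wells as the luciferase read.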

[3] = qHTS assay to identify small molecule antagonists of the peroxisome proliferator-activated receptor gamma (PPARg) signaling pathway - cell viability counter screen (AID 743194); note: nearly all actives have a fitted effect of over 55% in size
How it was run: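 Cytotoxicity counter screen in PPARg-bla HEK293H cells, same wells as reporter assay. Compounds plus 50 nM rosiglitazone (final) for 17 h at 37 C, then viability read by CellTiter-Glo luminescence.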

[4] = qHTS assay for small molecule agonists of the antioxidant response element (ARE) signaling pathway - cell viability counter screen (AID 743203; calls by dose curve; note: nearly all actives have a fitted effect of over 55% in size)
How it was run: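 Viability counter screen: CellTiter-Glo luminescence, read after 30 min at room temperature, in ARE-bla HepG2 wells. Compound exposure lasted 16 h at 37C/5% CO2, following a 5 h pre-incubation of the cells after plating.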

[5] = qHTS assay to identify small molecule agonists of the peroxisome proliferator-activated receptor delta (PPARd) signaling pathway - cell viability counter screen (AID 743211); note: nearly all actives have a fitted effect of over 55% in size
How it was run: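 Luminescent ATP viability assay (CellTiter-Glo, 30 min RT) in UAS-bla HEK293H cells carrying the PPAR delta reporter construct, 3000 cells/well, after a 17 h compound treatment at 37 C.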

[6] = biological target: Peroxisome proliferator-activated receptor delta (Homo sapiens) (UniProt Q03181); experiment: qHTS assay to identify small molecule agonists of the peroxisome proliferator-activated receptor delta (PPARd) signaling pathway (AID 743212; calls by dose curve)
Peroxisome proliferator-activated receptor delta (Homo sapiens), sequence (Q03181 whole entry, looked up): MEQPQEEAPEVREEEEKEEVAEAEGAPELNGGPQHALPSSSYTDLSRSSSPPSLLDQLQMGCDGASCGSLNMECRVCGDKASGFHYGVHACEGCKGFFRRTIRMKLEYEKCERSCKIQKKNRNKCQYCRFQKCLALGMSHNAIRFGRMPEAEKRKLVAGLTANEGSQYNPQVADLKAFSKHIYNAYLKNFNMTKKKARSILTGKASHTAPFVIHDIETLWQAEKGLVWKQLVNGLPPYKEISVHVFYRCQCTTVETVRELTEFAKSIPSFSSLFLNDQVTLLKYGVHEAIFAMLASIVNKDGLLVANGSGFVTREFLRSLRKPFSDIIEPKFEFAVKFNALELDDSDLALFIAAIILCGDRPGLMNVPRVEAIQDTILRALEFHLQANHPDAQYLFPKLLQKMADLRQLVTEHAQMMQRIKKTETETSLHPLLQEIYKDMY
How it was run: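 Tox21 library screened in GeneBLAzer PPARd UAS-bla HEK293H cells. After compound treatment at 37 C, a FRET-based beta-lactamase substrate was applied for 2 h and fluorescence recorded.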

[7] = qHTS assay to identify small molecule antagonists of the peroxisome proliferator-activated receptor delta (PPARd) signaling pathway - cell viability counter screen (AID 743213); note: nearly all actives have a fitted effect of over 50% in size
How it was run: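 In this counter screen, HEK293H cells carrying a UAS-beta-lactamase reporter are co-treated with test compounds and 300 nM L165041 (final) for 17 h at 37 C; cell viability is quantified by CellTiter-Glo luminescence.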

[8] = qHTS assay to identify small molecule agonists of the farnesoid-X-receptor (FXR) signaling pathway - cell viability counter screen (AID 743218); note: nearly all actives have a fitted effect of over 45% in size
How it was run: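 Viability counter screen in the same wells: CellTiter-Glo luminescence, 30 min room-temperature incubation, measured after the beta-lactamase read. Cells were GeneBLAzer FXR-UAS-bla HEK 293T, compound-treated 16 h at 37C.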

[9] = biological target: Peroxisome proliferator-activated receptor gamma (Homo sapiens) (UniProt P37231); experiment: qHTS assay to identify small molecule antagonists of the peroxisome proliferator-activated receptor gamma (PPARg) signaling pathway (AID 743191; calls by dose curve; note: series mostly up to about 63 µM; nearly all actives have a fitted effect of over 30% in size)
Peroxisome proliferator-activated receptor gamma (Homo sapiens), sequence (P37231 whole entry, looked up): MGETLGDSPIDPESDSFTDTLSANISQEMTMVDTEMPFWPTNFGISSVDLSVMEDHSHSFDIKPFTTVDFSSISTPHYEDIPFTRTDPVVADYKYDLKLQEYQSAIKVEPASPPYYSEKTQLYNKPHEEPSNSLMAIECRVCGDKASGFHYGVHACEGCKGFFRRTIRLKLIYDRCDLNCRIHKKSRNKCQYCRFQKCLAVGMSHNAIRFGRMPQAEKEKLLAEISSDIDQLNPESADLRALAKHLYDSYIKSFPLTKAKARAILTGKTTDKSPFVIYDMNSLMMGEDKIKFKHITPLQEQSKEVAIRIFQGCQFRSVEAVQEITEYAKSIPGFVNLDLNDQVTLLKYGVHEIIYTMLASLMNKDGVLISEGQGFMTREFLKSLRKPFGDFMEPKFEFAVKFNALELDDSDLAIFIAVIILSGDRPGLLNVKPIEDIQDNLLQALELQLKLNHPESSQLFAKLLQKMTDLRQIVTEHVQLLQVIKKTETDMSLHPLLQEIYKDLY
How it was run: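 GeneBLAzer PPARg UAS-bla HEK293H cells, 5 h post-plating, exposed to compounds 17 h at 37C. LiveBLAzer B/G FRET substrate added for 1 h at room temperature; beta-lactamase reporter read by fluorescence intensity.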

[10] = qHTS assay for small molecule agonists of the antioxidant response element (ARE) signaling pathway (AID 743202; active = well fitted activation curve with a large enough effect in the signal ratio in the repeat runs, not every such curve was filed as active; the % refers to the signal ratio)
How it was run: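 HepG2 ARE-bla cells; 16 h treatment at 37 C; FRET-based beta-lactamase fluorescence read after 2 h substrate incubation at room temperature.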

[11] = qHTS assay for small molecule activators of the heat shock response signaling pathway - cell viability counter screen (AID 743209); note: nearly all actives have a fitted effect of over 50% in size
How it was run: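 Cytotoxicity counter screen run in the same wells as the heat-shock bla reporter assay: HeLa HSE-bla cells, 5 h compound exposure at 37 C, viability read by CellTiter-Glo luminescence.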

[12] = biological target: Bile acid receptor (Homo sapiens) (UniProt Q96RI1); experiment: qHTS assay to identify small molecule antagonists of the farnesoid-X-receptor (FXR) signaling pathway (AID 743217; active = well fitted inhibition curve with a large enough effect in the signal ratio in the repeat runs, not every such curve was filed as active; the % refers to the signal ratio)
Bile acid receptor (Homo sapiens), sequence (Q96RI1 whole entry, looked up): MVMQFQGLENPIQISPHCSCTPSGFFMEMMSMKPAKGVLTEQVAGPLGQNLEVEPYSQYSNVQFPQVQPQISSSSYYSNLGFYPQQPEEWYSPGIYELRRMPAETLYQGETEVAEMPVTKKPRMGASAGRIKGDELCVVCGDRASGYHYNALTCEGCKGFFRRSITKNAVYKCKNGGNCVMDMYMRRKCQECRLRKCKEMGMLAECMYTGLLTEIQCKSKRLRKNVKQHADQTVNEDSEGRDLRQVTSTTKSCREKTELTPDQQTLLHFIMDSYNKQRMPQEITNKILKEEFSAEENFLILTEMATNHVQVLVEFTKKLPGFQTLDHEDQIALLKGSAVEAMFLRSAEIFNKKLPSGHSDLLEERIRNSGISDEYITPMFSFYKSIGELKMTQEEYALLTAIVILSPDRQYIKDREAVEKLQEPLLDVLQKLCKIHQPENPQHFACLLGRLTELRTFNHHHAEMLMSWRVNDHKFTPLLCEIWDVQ
How it was run: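 Antagonist mode: chenodeoxycholic acid at 50 uM final stimulates a UAS-driven beta-lactamase reporter in HEK 293T FXR-bla cells during 16 h, 37C compound exposure. Read-out is FRET substrate fluorescence after 2 h at room temperature.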

[13] = biological target: Bile acid receptor (Homo sapiens) (UniProt Q96RI1); experiment: qHTS assay to identify small molecule agonists of the farnesoid-X-receptor (FXR) signaling pathway (AID 743220; active = well fitted activation curve with a large enough effect in the signal ratio in the repeat runs, not every such curve was filed as active; the % refers to the signal ratio)
How it was run: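 FXR-UAS-bla HEK 293T cells carrying a UAS-driven beta-lactamase reporter were plated for 5 h at 37C/5% CO2, then exposed to DMSO-dissolved Tox21 10K compounds for 16 h at 37C. A LiveBLAzer B/G FRET substrate was loaded for 2 h at room temperature before fluorescence reading.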

[14] = qHTS assay to identify small molecule antagonists of the farnesoid-X-receptor (FXR) signaling pathway - cell viability counter screen (AID 743221; active = well fitted cell-killing curve with a large enough effect in the repeat runs, not every such curve was filed as active; note: nearly all actives have a fitted effect of over 50% in size)
How it was run: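 In GeneBLAzer FXR-UAS-bla HEK 293T cells stimulated with 50 uM chenodeoxycholic acid (final), compounds acted for 16 h at 37 C. Viability was assessed afterwards by CellTiter-Glo luminescence.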

[15] = biological target: Vitamin D3 receptor (Homo sapiens) (UniProt P11473); experiment: qHTS assay to identify small molecule agonists of the vitamin D receptor (VDR) signaling pathway (AID 743222; calls by dose curve)
Vitamin D3 receptor (Homo sapiens), sequence (P11473 whole entry, looked up): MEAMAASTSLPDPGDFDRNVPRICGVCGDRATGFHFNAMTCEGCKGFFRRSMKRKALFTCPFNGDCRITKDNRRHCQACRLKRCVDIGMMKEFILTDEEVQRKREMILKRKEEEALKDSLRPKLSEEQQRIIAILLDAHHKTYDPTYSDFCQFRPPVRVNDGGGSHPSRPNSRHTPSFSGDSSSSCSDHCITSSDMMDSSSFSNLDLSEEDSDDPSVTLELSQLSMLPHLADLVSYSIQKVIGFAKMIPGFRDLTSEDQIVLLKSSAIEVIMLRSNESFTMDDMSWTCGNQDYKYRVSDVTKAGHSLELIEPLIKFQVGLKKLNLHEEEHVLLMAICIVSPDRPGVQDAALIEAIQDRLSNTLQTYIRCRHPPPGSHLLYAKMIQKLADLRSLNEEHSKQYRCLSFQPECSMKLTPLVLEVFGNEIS
How it was run: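 Agonist mode, beta-lactamase reporter: fluorescence from LiveBLAzer B/G FRET substrate (2 h, room temperature) read after 16 h compound treatment at 37 C of VDR-bla cells, which were pre-incubated 4 h after seeding.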

[16] = biological target: Vitamin D3 receptor (Homo sapiens) (UniProt P11473); experiment: qHTS assay to identify small molecule antagonists of the vitamin D receptor (VDR) signaling pathway (AID 743223; active = well fitted inhibition curve with a large enough effect in the signal ratio in the repeat runs, not every such curve was filed as active; the % refers to the signal ratio)
How it was run: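 Agonist 1alpha,25-dihydroxyvitamin D3 (3 nM in well) was added with each compound to VDR-bla cells preincubated 4 h. Cells stood 16 h at 37C, then FRET substrate 2 h at room temperature; fluorescence intensity recorded.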

[17] = biological target: Peroxisome proliferator-activated receptor delta (Homo sapiens) (UniProt Q03181); experiment: qHTS assay to identify small molecule antagonists of the peroxisome proliferator-activated receptor delta (PPARd) signaling pathway (AID 743215; active = well fitted inhibition curve with a large enough effect in the signal ratio in the repeat runs, not every such curve was filed as active; the % refers to the signal ratio;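 note: cells stimulated with agonist L165041 at 300 nM final during compound exposure; series mostly up to about 62 µM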)
How it was run: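 Agonist L165041 (300 nM final) added with compound to PPARd-bla HEK293H UAS-bla reporter cells; 17 h incubation at 37 C. Read-out: LiveBLAzer FRET substrate, 2 h at room temperature, fluorescence intensity.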

[18] = qHTS assay for small molecule activators of the heat shock response signaling pathway (AID 743210; active = well fitted activation curve with a large enough effect in the signal ratio in the repeat runs, with a control signal flat, not every such curve was filed as active; the % refers to the signal ratio;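 note: HeLa cells with beta-lactamase reporter driven by heat shock elements; series mostly up to about 63 µM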)
How it was run: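 Following overnight attachment, HSE-bla HeLa cells received test compounds for 5 h at 37 C; beta-lactamase activity was then detected via FRET substrate fluorescence.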

[19] = biological target: Peroxisome proliferator-activated receptor gamma (Homo sapiens) (UniProt P37231); experiment: qHTS assay to identify small molecule agonists of the peroxisome proliferator-activated receptor gamma (PPARg) signaling pathway (AID 743094; active = well fitted activation curve with a large enough effect in the signal ratio in the repeat runs, not every such curve was filed as active; the % refers to the signal ratio)
How it was run: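 Agonist activity was taken from a beta-lactamase reporter (FRET substrate, 1 h at room temperature) in HEK293H cells carrying a PPARg UAS-bla construct. Compounds in DMSO were incubated 17 h at 37C after a 5 h cell pre-incubation.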

[20] = biological target: Aryl hydrocarbon receptor (Homo sapiens) (UniProt P35869); experiment: qHTS assay to identify small molecule that activate the aryl hydrocarbon receptor (AhR) signaling pathway (AID 743085);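 note: HG2L7.5c1 human HepG2 liver cells with stably integrated DRE-driven firefly reporter; series mostly up to about 70 µM; nearly all actives have a fitted effect of over 15% in size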
Aryl hydrocarbon receptor (Homo sapiens), sequence (P35869 whole entry, looked up): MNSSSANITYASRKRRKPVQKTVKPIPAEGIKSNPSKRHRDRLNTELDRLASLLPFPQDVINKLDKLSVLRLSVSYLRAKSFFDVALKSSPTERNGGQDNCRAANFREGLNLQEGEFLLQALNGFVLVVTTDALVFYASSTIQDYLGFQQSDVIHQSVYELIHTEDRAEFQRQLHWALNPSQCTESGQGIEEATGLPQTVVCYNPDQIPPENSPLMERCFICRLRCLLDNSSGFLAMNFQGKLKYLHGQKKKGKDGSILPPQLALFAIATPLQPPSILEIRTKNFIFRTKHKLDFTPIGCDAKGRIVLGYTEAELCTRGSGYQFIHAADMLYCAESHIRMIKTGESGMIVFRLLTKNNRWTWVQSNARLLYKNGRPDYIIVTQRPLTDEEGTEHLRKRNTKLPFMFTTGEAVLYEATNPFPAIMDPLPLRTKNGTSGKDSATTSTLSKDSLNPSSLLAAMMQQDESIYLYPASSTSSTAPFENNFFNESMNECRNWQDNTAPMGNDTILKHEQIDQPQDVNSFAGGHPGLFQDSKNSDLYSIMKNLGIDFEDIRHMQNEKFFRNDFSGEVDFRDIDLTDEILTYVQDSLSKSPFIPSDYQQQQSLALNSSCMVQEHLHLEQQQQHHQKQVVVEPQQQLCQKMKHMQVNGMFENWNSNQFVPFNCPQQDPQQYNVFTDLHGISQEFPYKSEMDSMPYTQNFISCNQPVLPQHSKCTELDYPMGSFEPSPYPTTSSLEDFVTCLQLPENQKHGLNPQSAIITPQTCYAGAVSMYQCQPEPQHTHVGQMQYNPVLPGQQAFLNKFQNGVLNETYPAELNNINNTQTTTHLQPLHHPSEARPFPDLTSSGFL
How it was run: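 24 h compound exposure, 37C, HepG2-derived HG2L7.5c1 cells with DRE-responsive luciferase. Readouts: fluorescence viability, then luminescence at room temperature after 30 min.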

Measured: Potency

CC(=O)OCC(=O)[C@@]1(O)CC[C@H]2[C@@H]3CCC4=CC(=O)CC[C@]4(C)[C@H]3C(=O)C[C@@]21C
inactive: [1] | [2] | [3] | [4] | [5] | [6] | [7] | [8]

COc1ccc2c(c1)CCCC2=O
not listed: [1] | [2] | [6] | [17] | [18] | [19] | [20]
inactive: all other assays above

CC/C=C\CC/C=C/C(OCC)OCC
inactive: [2] | [3] | [4] | [11] | [5] | [6] | [7] | [17] | [8] | [14]

Brc1c(NC2=NCCN2)ccc2nccnc12
not listed: [6] | [9] | [12] | [13] | [17] | [19] | [20]
inactive: all other assays above

Cc1nc2c([nH]1)c(=O)n(C)c(=O)n2Cc1ccco1
not listed: [6] | [9] | [17] | [19] | [20]
inactive: all other assays above

Cc1cc(O)cc2c1O[C@](C)(CCC[C@H](C)CCC[C@H](C)CCCC(C)C)CC2
not listed: [5] | [6] | [7] | [9] | [17] | [20]
inactive: all other assays above

CC(C)NCCCC1(C(N)=O)c2ccccc2-c2ccccc21
inactive: [9] | [3] | [10] | [4] | [11] | [5] | [6] | [8] | [14] | [15] | [16]

Cc1sccc1Br
not listed: [1] | [2] | [6] | [17] | [19] | [20]
inactive: all other assays above

C=C1CC[C@H]2C[C@@H]1C2(C)C
not listed: [6] | [9] | [12] | [13] | [17] | [18] | [20]
inactive: all other assays above

CN1N=C(C(N)=O)CCC1=O
not listed: [1] | [2] | [12] | [13] | [16] | [17] | [19] | [20]
inactive: all other assays above

NCCc1cnc[nH]1
inactive: [1] | [2] | [3] | [10] | [4] | [18] | [5] | [7] | [8] | [14]

Cc1cccc(C)c1NC(=O)C(C)N (stereo not given)
not listed: [3] | [9] | [10] | [12] | [13] | [19] | [20]
inactive: all other assays above

COC(=O)CCSCCC(=O)OC
not listed: [1] | [6] | [8] | [9] | [15] | [16] | [19] | [20]
inactive: all other assays above

C=CCOCC(CC)(CO)COCC=C
not listed: [1] | [9] | [12] | [13] | [15] | [18] | [19] | [20]
inactive: all other assays above

NC(=O)c1cn(Cc2c(F)cccc2F)nn1
not listed: [1] | [9] | [19] | [20]
inactive: all other assays above

NS(=O)(=O)c1cc(C(=O)NN2C[C@H]3[C@H]4CCC(C4)[C@H]3C2)ccc1Cl
inactive: [3] | [10] | [4] | [11] | [18] | [5] | [7] | [8] | [14]

CCCCCCCCS(=O)(=O)Cl
not listed: [1] | [6] | [10] | [12] | [13] | [19]
inactive: all other assays above

CCOC(=O)c1cccc(N)c1
not listed: [9] | [12] | [13] | [19] | [20]
inactive: all other assays above

COc1ccc(CCN(C)CCCC(C#N)(c2cc(OC)c(OC)c(OC)c2)C(C)C)cc1OC (stereo not given)
not listed: [1] | [6] | [9] | [12] | [13] | [16] | [17] | [19]
inactive: all other assays above

NC(=O)c1ccc(N)cc1
not listed: [6] | [17] | [19] | [20]
inactive: all other assays above

Nc1c2c(nc3ccccc13)CCCC2O (stereo not given)
not listed: [9] | [10] | [12] | [13] | [15] | [16] | [20]
inactive: all other assays above
